Test results as given in PubChem BioAssay AID485346 (Sanford-Burnham Center for Chemical Genomics, 2010).
About 10,000 (3%) of roughly 330,000 compounds were called active.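 Rule for the calls: active = inhibition of at least 50% at 8 µM in the primary screen; inactive = the rest.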 For the sample, actives were picked, then their nearest neighbours and some compounds at random.

Biological target: Protein Mdm4 (Homo sapiens) + E3 ubiquitin-protein ligase Mdm2 (Homo sapiens) (UniProt O15151+Q00987)
Experiment: disruptors of Mdm2/MdmX RING complex – cell-based, luminescence, split luciferase, SaOS-2, uHTS, primary screen (AID 485346)
Conditions: SaOS-2 split-luciferase Mdm2/MdmX complementation, at 8 µM, active compounds read high

Chain of Protein Mdm4 (Homo sapiens) + E3 ubiquitin-protein ligase Mdm2 (Homo sapiens) (O15151 whole entry, looked up): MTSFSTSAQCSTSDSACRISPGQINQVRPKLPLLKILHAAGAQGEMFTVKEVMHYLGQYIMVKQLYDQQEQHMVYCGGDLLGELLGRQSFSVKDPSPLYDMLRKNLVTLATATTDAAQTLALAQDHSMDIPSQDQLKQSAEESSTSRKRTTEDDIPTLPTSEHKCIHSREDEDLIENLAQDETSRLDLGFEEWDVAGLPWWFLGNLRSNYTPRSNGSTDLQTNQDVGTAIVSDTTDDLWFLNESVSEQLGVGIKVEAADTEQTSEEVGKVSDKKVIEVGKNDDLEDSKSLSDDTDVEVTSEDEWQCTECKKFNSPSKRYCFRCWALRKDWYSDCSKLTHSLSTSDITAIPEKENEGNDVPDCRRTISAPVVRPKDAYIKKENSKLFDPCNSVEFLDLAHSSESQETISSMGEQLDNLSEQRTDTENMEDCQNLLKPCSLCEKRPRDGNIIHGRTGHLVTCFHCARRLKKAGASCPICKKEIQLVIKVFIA
Chain of Protein Mdm4 (Homo sapiens) + E3 ubiquitin-protein ligase Mdm2 (Homo sapiens) (Q00987 whole entry, looked up): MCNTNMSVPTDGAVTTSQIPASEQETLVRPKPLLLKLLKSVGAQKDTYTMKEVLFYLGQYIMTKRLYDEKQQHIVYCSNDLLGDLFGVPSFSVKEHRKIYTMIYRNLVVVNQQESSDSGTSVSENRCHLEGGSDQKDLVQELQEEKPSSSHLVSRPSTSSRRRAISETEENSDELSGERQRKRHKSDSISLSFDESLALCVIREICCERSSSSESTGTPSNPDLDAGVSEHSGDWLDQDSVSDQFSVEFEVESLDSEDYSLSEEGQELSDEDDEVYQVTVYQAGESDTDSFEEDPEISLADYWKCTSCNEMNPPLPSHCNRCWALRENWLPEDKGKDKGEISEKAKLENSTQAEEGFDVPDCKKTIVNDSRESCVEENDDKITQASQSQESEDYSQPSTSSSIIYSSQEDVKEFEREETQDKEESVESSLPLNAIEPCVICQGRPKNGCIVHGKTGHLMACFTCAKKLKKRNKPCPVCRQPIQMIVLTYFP

Structure (SMILES) | inhibition
CCCCCCc1ccc(O)cc1O | 26.2% (inactive)
O=C(N/N=C/c1ccc(Cl)cc1)c1nc2ccc([N+](=O)[O-])cc2c(=O)[nH]1 | 6.69% (inactive)
C=CCOC(=O)C1=C[C@H](c2ccc(Br)cc2)C[C@H](OCCCCO)O1 | 25.6% (inactive)
CCN(CC)CCC(c1cc(OC)c(OC)c(OC)c1)c1c(OC)cc(OC)c2c(-c3ccccc3)cc(=O)oc12 (stereo not drawn) | 62.7% (active)
O=C(N/N=C\c1cc2c(cc1Cl)OCO2)c1ccc(Br)s1 | 87.3% (active)
Cc1c(NC(=O)CN(C)CC(=O)Nc2ccc(F)c(F)c2F)c(=O)n(-c2ccccc2)n1C | 7.46% (inactive)
O=C1c2ccccc2C2=Nc3ccccc3SC(c3ccccc3F)C12 (stereo not drawn) | 65.3% (active)
CCOc1cc(N2CCOCC2)c(OCC)cc1NC(=O)COc1cccc(Cl)c1 | -4.41% (inactive)
COc1ccc2nc(NC(=O)NC3CCCCC3)sc2c1 | -142% (inactive)
CCOc1ccc(N/C=C/C(=O)c2cc(OC)c(OC)c(OC)c2)cc1 | 28.5% (inactive)
CCCCN1C(=S)NC[C@@H]1C(C)CC (stereo partly drawn) | -2.44% (inactive)
Cc1cc(C)c(C#N)c(SCC(=O)N(CC(C)C)C2CCS(=O)(=O)C2)n1 (stereo not drawn) | 18% (inactive)
C/C(=C(\C#N)C(=O)NCCCN1CCOCC1)N(C)C | 13.1% (inactive)
Cc1ccc(C(=O)O)cc1N1C(=O)CCCC1=O | -17.1% (inactive)
CN(CC(=O)Nc1c(Cl)cccc1Cl)C(=O)c1ccncc1 | 19.3% (inactive)
O=C(O)c1cccc(NC(=O)c2cc(-c3cccc(Cl)c3)nc3ccccc23)c1 | 0.449% (inactive)
CCOc1ccc(CNC(=O)C2CCCN(c3nnc(C)c4c(C)n(-c5ccccc5)nc34)C2)cc1 (stereo not drawn) | 4.48% (inactive)
Cc1ccc(NNC(=O)C2CCC2)cc1C | -2.12% (inactive)
O=[N+]([O-])c1cc(S(=O)(=O)Nc2cccc(Cl)c2)ccc1N=Nc1c(O)[nH]c2ccccc12 | 97.4% (active)
COc1ccccc1N(C)C(=O)c1cc(S(=O)(=O)N2CCc3ccccc32)cn1C | 14.1% (inactive)
C=C(C)C(=O)Nc1cccc(C2=NOC3(C2)C[C@H](C(N)=O)N(C(=O)C(c2ccccc2)c2ccccc2)C3)c1 (stereo partly drawn) | 16.4% (inactive)
Cc1[nH]c(C)c(S(=O)(=O)N2CCC(C)CC2)c1C(=O)N1CCCC1 | -8.55% (inactive)

Structure (SMILES) | inhibition
O=C(CN1C(=O)/C(=C\c2ccccc2F)SC1=S)Nc1nc2ccccc2s1 | -22.4% (inactive)
CCCCCCCCn1c2c(c(=N)c3c1CCC3)CCCC2 | 87% (active)
CCOC(=O)c1ccc(NC(=O)c2c(N)n(C)c(=O)[nH]c2=O)cc1 | 5.07% (inactive)
Cc1c(CNCCc2ccccc2)c(C(=O)O)c(C)n1-c1ccccc1 | 8.96% (inactive)
COc1cccc(OCc2nnc3n2N=C(c2ccccc2)C(CC(=O)O)S3)c1 (stereo not drawn) | -4% (inactive)
CC[C@@]1(C(=O)OC)N[C@H](CN(C)C(C)=O)[C@@H]2C(=O)N(C)C(=O)[C@@H]21 | -30.9% (inactive)
CCN(CC)CCN1C(=O)C2C(C(=O)Nc3ccc(Br)cc3)C3C=CC2(O3)C1C(=O)NC1CCCCC1 (stereo not drawn) | -3.95% (inactive)
CC(C)(C)OC(=O)CNC(=O)c1[nH]cnc1C(=O)N[C@@H](Cc1ccccc1)C(=O)OCc1ccccc1 | 9.35% (inactive)
Cc1nc(N2CCN(c3ccccn3)CC2)c2c(C)c(C(=O)Nc3ccc(F)c(Cl)c3)sc2n1 | 61.2% (active)
COc1ccccc1-c1nnc2n1N=C(c1ccc(OC(F)F)c(OCC3CC3)c1)CS2 | 23.3% (inactive)
Cc1ccc(CNC(=O)[C@@H](NC(=O)Cc2ccccc2)C(C)C)cc1 | 33.2% (inactive)
N/C(=N\OC(=O)N1c2ccccc2Sc2ccccc21)c1ccc(Br)cc1 | 53.2% (active)
O=C(COC(=O)Cc1ccccc1F)NCCc1ccccc1 | 6.62% (inactive)
Cc1noc(NS(=O)(=O)c2ccc(NC(=O)c3oc4ccc(F)cc4c3C)cc2)c1C | -34% (inactive)
COc1ccc(/C=C2\SC(=S)N(CCC(=O)Nc3ccccn3)C2=O)cc1OC | 76.7% (active)
N#C/C(=C\c1ccc(-c2cccc([N+](=O)[O-])c2)o1)C(=O)NCCN1CCOCC1 | 10.3% (inactive)
CC(C)Oc1ccc(S(=O)(=O)N2CCOCC2)cc1NC(=O)C1CCCC1 | -52.3% (inactive)
COc1ccccc1C(=O)NC(=S)NC12CC3CC(CC(C3)C1)C2 | 63.6% (active)
CCCn1nc(C(=O)Nc2ccc3nc(C)sc3c2)c2ccccc2c1=O | 65.5% (active)
CCOC(=O)C(C(=O)OCC)C(C#N)c1ccccc1 (stereo not drawn) | -30.8% (inactive)
O=C(C1CCC(=O)N(C2CC2)C1)N1CCN(c2ccc(Cl)cc2)CC1 (stereo not drawn) | -4.59% (inactive)
CC(NC(=O)c1ccco1)C(=O)Nc1nc(-c2ccccn2)cs1 (stereo not drawn) | 21.9% (inactive)

Structure (SMILES) | inhibition
CCOC(=O)C1CCN(Cc2c(C(=O)N3CCOCC3)nc3c(C)cccn23)CC1 | 15.2% (inactive)
CC1CCCN(c2ccc(C(=O)NCCc3ccccc3)cn2)C1 (stereo not drawn) | -61.6% (inactive)
Cc1ccc2nc(-c3ccccn3)cc(C(=O)Nc3ccc4c(c3)OCO4)c2c1 | 28.8% (inactive)
CCOc1ccccc1OCCCNCc1ccccc1 | -6.93% (inactive)
Cn1nc(-c2ccccc2)c(CSc2cccc(Cl)c2)c1Cl | 50.5% (active)
Cc1cc(=O)cc(C)n1-c1ccc(Cl)c(Cl)c1 | 15.1% (inactive)
C=CCNC(=O)/C=C/c1ccc(C(C)C)cc1 | -111% (inactive)
CN(C)c1nc2n(c(=O)n1)CCO2 | -0.85% (inactive)
CCc1[nH]nc(C(=O)N2CCCC(CNS(=O)(=O)c3cccs3)C2)c1C (stereo not drawn) | 7.22% (inactive)
Cc1cc(C(=O)O)c(S(C)(=O)=O)s1 | 24.5% (inactive)
O=C(C1CCN(C2CCN(Cc3ccc4cc(F)ccc4n3)CC2)CC1)N1CCCC1 | 6.09% (inactive)
COc1ccc(C(=O)Nc2ncc3c(n2)-c2ccccc2CC3)cc1 | 22.2% (inactive)
O=C(Nc1ccccc1Cl)/C(Cl)=C(\Cl)S(=O)c1ccccc1 (stereo not drawn) | 93.6% (active)
CCCc1nc2c(c(=O)c3ccccc3n2C)c(=O)n1C1CCCCCC1 | 76.1% (active)
CC(C)c1ccc(NC(=O)C2CCCN(S(=O)(=O)c3cccnc3)C2)cc1 (stereo not drawn) | 20.9% (inactive)
CN(c1ccccc1)S(=O)(=O)c1cc(C(=O)N2CCN(c3ncccn3)CC2)ccc1Cl | 77.3% (active)
Cc1cccc(-[n+]2c(-c3cccc(Br)c3)[nH]c3nc4ccccc4nc32)c1 | 42.8% (inactive)
Oc1[nH]c2ccc(Br)cc2c1N=Nc1nn[nH]n1 | 13.6% (inactive)
COc1nc(N=C(N)N)nc2c(C)cccc12 | 22.9% (inactive)
O=C(Nc1nnc(-c2ccc(F)cc2)s1)c1c(F)cccc1Cl | 7.4% (inactive)
Cc1ccc(NC(=O)c2ccc(CSc3ncnc4nc[nH]c34)cc2)c(C)c1 | -2.54% (inactive)
CCOC(=O)Cn1c2c(c(-c3ccccc3OC)cc1=O)CCCC2 | -13.8% (inactive)

Structure (SMILES) | inhibition
COC(=O)c1c(-c2ccc(C)cc2)csc1N | 16.7% (inactive)
CN(C(=O)c1cccc([N+](=O)[O-])c1)c1ccccc1C(=O)NCc1ccccc1 | 10.9% (inactive)
CC1CCCN(CC(O)COCc2ccccc2)C1 (stereo not drawn) | 3.39% (inactive)
CCOC(=O)c1ccccc1NC(=O)CSc1nc2ccccc2c(=O)[nH]1 | 10.1% (inactive)
CCOc1ccc(N/C=C/C(=O)c2ccccc2)cc1 | -143% (inactive)
Cn1c(CC(=O)NNC(=O)c2ccccc2F)nc2ccccc21 | 8.1% (inactive)
CC1=CC(C)(C)Nc2ccc(OC(=O)CN3C(=O)C4CCCCC4C3=O)cc21 (stereo not drawn) | 54% (active)
Cc1cc(NS(=O)(=O)c2ccc(NC(=O)c3cccc(OC(F)F)c3)cc2)nc(C)n1 | -4.83% (inactive)
CC(=O)C(CC(=O)N1CCCC1)C(=O)Nc1ccc(Cl)cc1 (stereo not drawn) | -3.54% (inactive)
COc1ccc(C(=O)OCC(=O)c2cc(C)n(CC3CCCO3)c2C)cc1[N+](=O)[O-] (stereo not drawn) | 2.69% (inactive)
NC(=O)Cc1nc2scc(-c3ccc(Cl)cc3)c2c(=O)[nH]1 | -0.903% (inactive)
CC(Nc1nc(N2CCN(CCO)CC2)nc2ccccc12)c1ccccc1 (stereo not drawn) | -4.68% (inactive)
CC(C)C(=O)Nc1ccc2oc(=O)ccc2c1 | 3.99% (inactive)
CCc1cc2c(N3CCN(c4nnc(CC)s4)CC3)ncnc2s1 | 29.4% (inactive)
O=C1CN(C(=O)c2cc(F)cc(F)c2)c2ccccc2N1 | 21% (inactive)
CC(=NCC1CCCO1)c1c(O)[nH]c(=O)[nH]c1=O (stereo not drawn) | 60.2% (active)
S=c1[nH]c(-c2cccs2)cn1-c1ccccc1 | -16.2% (inactive)
O=C(Cc1cccc2ccccc12)NNC(=O)Nc1ccc(Cl)cc1 | -10% (inactive)
O=[N+]([O-])c1c(NCCO)cc(Sc2nc3ccccc3s2)c2nonc12 | 50.1% (active)
O=C(CCn1c(=S)[nH]c2cc3c(cc2c1=O)OCO3)NCc1ccc(Cl)cc1 | 56.3% (active)
Cc1ccc(S(=O)(=O)Oc2ccc(/C=N/NC(=O)c3ccncc3)cc2)cc1 | 16.6% (inactive)
Cn1c(C(=O)NCCc2ccsc2)cc2c(=O)n(C)c3ccccc3c21 | -6.58% (inactive)
